From PubChem BioAssay
AHR activator – activators of human aryl hydrocarbon receptor; AHR-responsive luciferase reporter cells, luminescence; P35869; activation, % at 5 µM; actives 2.5% (n = 320,000); in the data active = activation above about 47%;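 also: 0% = vehicle wells and 100% = reference agonist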
Target sequence (P35869 whole entry, looked up): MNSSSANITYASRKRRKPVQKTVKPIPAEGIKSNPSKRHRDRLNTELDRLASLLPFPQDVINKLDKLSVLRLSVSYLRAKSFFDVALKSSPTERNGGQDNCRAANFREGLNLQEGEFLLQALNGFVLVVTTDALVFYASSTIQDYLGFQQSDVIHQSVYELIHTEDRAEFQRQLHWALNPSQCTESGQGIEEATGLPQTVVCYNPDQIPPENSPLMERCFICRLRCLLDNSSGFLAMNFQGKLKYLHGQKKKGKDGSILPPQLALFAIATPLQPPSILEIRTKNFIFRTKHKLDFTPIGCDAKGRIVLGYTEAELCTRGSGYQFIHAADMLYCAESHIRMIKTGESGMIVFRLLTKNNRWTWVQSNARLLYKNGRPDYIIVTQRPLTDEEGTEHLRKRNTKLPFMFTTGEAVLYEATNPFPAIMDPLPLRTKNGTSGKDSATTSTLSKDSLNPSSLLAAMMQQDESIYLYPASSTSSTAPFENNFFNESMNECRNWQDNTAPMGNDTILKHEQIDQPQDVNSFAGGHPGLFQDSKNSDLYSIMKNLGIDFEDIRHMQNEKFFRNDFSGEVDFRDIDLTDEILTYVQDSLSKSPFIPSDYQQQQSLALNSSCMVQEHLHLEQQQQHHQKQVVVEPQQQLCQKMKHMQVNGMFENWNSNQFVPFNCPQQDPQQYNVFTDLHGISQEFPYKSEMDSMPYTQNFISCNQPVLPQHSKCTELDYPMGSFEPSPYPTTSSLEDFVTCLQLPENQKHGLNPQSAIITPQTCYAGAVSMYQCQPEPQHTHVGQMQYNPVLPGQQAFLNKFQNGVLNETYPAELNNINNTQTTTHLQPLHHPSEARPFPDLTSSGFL
HSF1 inh – HSF1 inhibition | NIH3T3-HGL HSE-luciferase, MG132-induced, luminescence 8 h; active compounds read low | activity change, negative = inhibition, % at 7.5 µM (by protocol) | actives 0.77% (n = 300,000) | AID 2098;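 active = more than half of replicate wells show activity change below -50%, luminescence cut by over half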;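 also: luciferase reports HSF-1 transcriptional activity via heat shock element; 0% = median of DMSO wells and -100% = zero luminescence signal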
GAA850 FXN act – activators of GAA850 frataxin (FXN) promoter. HEK293 lucGAA850 FXN promoter luciferase reporter, 24 h; percent of 10 µM SAHA response. activation, % at 6 µM. actives 0.56% (n = 360,000). AID 540364;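 active = activation above the average of all compounds screened plus 3 SD, cutoff fixed separately per campaign, cut at about 7.5% in these data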;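 also: 0% = DMSO wells and 100% = 10 µM SAHA wells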
HSF1 activator – increases HSF-1 driven luciferase reporter signal | NIH3T3-HGL HSF-1 luciferase reporter, MG132, 8 h; 100% = twice DMSO control signal | activation, % at 9 µM | actives 1.7% (n = 300,000) | AID 504408;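 active = mean replicate activation of at least 50% with a set share of replicates each reaching 50%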;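 also: 0% = median of the neutral control wells and 100% = twice that signal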
AHR act cf – confirmation of human aryl hydrocarbon receptor activators | shares compounds with AHR activator | human cells, AHR-responsive luciferase reporter, luminescence | activation, % at 9 µM | actives 87% (n = 2,300) | AID 2845; in the data active = activation above about 49%;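 also: HepG2 hepatoma cells carrying a DRE-driven firefly luciferase reporter; 0% = vehicle wells and 100% = reference agonist wells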
PXR act counter – activates human PXR in AHR activator counter-screen | shares compounds with AHR activator | cell-based PXR reporter, luciferase luminescence | activation, % at 11.6 µM | actives 88% (n = 2,300) | AID 434939; in the data active = activation above about 11%;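 also: human hepatoma DPX-2 cells expressing full-length human PXR; 0% = DMSO and 100% = reference agonist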
Starred values were filed as active, the others as inactive; u = inconclusive; x = not tested or not shown. Rows were chosen to be rich in hits. Some 4.6% of all compounds tested hit in one or more screens of this group.

SMILES	AHR activator	HSF1 inh	GAA850 FXN act	HSF1 activator	AHR act cf	PXR act counter
Cc1cccc(Nc2nc(N)nc(CSc3nccc(C)n3)n2)c1	103*	6	1	1	103*	119*
O=c1c2ccccc2nc(-c2ccoc2)n1CCc1ccccc1	125*	-4	1	-13	102*	41*
O=C(CC1Sc2ccccc2NC1=O)Nc1ccccc1[N+](=O)[O-] (stereo unspecified)	152*	1	3	-4	111*	38*
COc1ccc2nc(SCc3cnc(C)nc3N)[nH]c2c1	0	-1	0	7	x	x
Cn1c(N=Nc2ccccc2)nc2ccccc21	138*	-7	-5	6	98*	10
O=C(N/N=C/c1cc(Br)cs1)c1c[nH]c2ccccc12	91*	18	-2	49	145*	26*
COc1cc(NC(=O)C/C(C)=N/NC(=O)C(OC)c2ccccc2)c(OC)cc1Cl (stereo unspecified)	105*	4	0	-13	24	10
CSCc1ccc(C(=O)NCc2ccc(C)cc2)cc1	4	0	2	-10	x	x
COc1ccccc1NC(=O)c1ccc2c(c1)OCO2	129*	19	2	28	105*	28*
Cc1ccc(-n2cnc3scc(-c4cccs4)c3c2=O)cc1	1	-2	0	6	x	x
CC(=O)Nc1ccc(NC(=O)c2ccccc2Br)cc1	x	x	-2	x	x	x
CS(=O)(=O)Oc1ccc2c(c1)O/C(=C\c1cccc([N+](=O)[O-])c1)C2=O	x	6	1	7	x	x
O=C(N/N=C/c1ccc2c(c1)OCO2)c1ccc(Br)o1	175*	21	6	38	120*	22*
COc1cccc(Nc2ccc(-n3ccnc3)nn2)c1	81*	-3	2	4	79*	16*
Cn1c(N)c(C(=O)CCl)c(=O)n(Cc2ccccc2)c1=O	2	-2	0	-5	x	x
COc1ccc(CCNC(=O)c2cnc3scc(C)n3c2=O)cc1OC	105*	-11	2	-14	94*	40*
Cc1nc(-c2cccnc2)sc1C(=O)Nc1ccc(C(F)(F)F)cc1	95*	-2	1	-21	61*	10*
O=C(CN1CC[C@@]2(O)CCCC[C@H]2[C@@H]1c1ccc(F)cc1)NCc1ccco1	3	6	-2	35	x	x
COc1ccc(OC)c(C(=O)CSc2nnc(Cc3cccs3)n2C)c1	3	3	1	-6	x	x
COc1ccc(-c2nc3n(c2C)Cc2ccccc2-3)cc1	80*	11	3	23	149*	17*
Cc1cccc(OCC(=O)NCC(=O)N/N=C/c2ccc(O)cc2O)c1	7	6	-3	13	x	x
CNc1ccccc1NC(=O)CCn1c(=S)oc2ccccc21	0	12	0	2	x	x
Cn1cccc1C(=O)C(=O)Nc1cccc(Cl)c1Cl	92*	29	6	36	104*	10*
O=C(Cn1cc([N+](=O)[O-])cn1)NCc1ccccc1Cl	0	8	1	-5	x	x
CC(=O)NNc1cccc(Cl)n1	1	13	1	-15	x	x
SMILES	AHR activator	HSF1 inh	GAA850 FXN act	HSF1 activator	AHR act cf	PXR act counter
CCOc1ccccc1NC(=O)c1ccc(OCC)c([N+](=O)[O-])c1	1	-2	3	1	x	x
Cc1nc(N2CCOCC2)c2oc3ccccc3c2n1	100*	-8	-1	7	92*	24*
COc1cc2c(cc1NC(=O)c1ccc3c(c1)OCO3)oc1ccccc12	99*	36	2	49	119*	24*
O=C(NNC(=O)c1ccccc1-n1cccc1)c1ccc(Cl)c(Cl)c1	11	12	-1	1	x	x
Cc1ccc(/C=N/Nc2nc3ccccc3[nH]2)s1	109*	440	5	452*	143*	30*
N=c1n(N)c2ccccc2n1CC(=O)c1ccc(Br)cc1	83*	9	3	-4	86*	10
COc1nc(Nc2ccc3c(c2)OCO3)nc(OC)n1	119*	5	3	-8	109*	18*
Cc1ccccc1NC(=O)C1COc2ccccc2O1 (stereo unspecified)	-1	25	1	u	x	x
Cc1ccc2oc(-c3cccc(N)c3)nc2c1	110*	29	4	70*	107*	10*
O=C(NCc1ccco1)C1CC(c2ccc(Cl)cc2)=NO1 (stereo unspecified)	4	3	1	13	x	x
COc1ccc(C)c2sc(NNC(=O)COc3ccccc3)nc12	80*	-24	x	-40	99*	15*
COc1ccc(NC(=O)c2ccc3[nH]c(C)c(C)c3c2)c(OC)c1	7	-5	0	8	x	x
Cc1ccc(S(=O)(=O)NCc2ccc(C(=O)N3CCN(c4ccccc4)CC3)cc2)cc1	2	3	0	3	x	x
COc1ccc(Cl)cc1NC(=O)C(OC)c1ccccc1 (stereo unspecified)	101*	-2	-3	13	97*	47*
O=C(N/N=C\c1ccccc1)c1sccc1-n1cccc1	82*	12	2	1	127*	25*
NCC(c1ccccc1)c1c[nH]c2ccccc12 (stereo unspecified)	46	7	0	-4	x	x
COc1ccc(C(=O)OCC(=O)Nc2cccc(S(=O)(=O)N3CCCCCC3)c2)cc1[N+](=O)[O-]	x	x	0	x	x	x
COc1ccc(S(=O)(=O)CCc2nc3ccccc3s2)cc1	-3	-6	0	2	x	x
C#Cc1ccc(C(=O)Nc2cc(C(N)=O)ccc2N2CCOCC2)cc1	80*	1	-5	1	72*	12*
COc1cccc(CN(C)CC(=O)Nc2cccc3ccccc23)c1	16	-2	1	11	x	x
Cc1ccc(S(=O)(=O)/N=C2\C=C(Nc3ccc(O)cc3)C(=O)c3ccccc32)cc1	-9	x	-13	x	x	x
Clc1ccccc1N=C1NN=C(c2cccs2)CS1	139*	-1	6	23	130*	36*
COCCNC(=O)c1cc2c(-c3ccccc3F)nn(C)c2s1	98*	-2	-2	3	122*	24*
COc1cccc(OCC(=O)O/N=C(\N)c2ccc(OC)c(OC)c2)c1	5	3	4	8	x	x
CCN(CC)c1ccc2c(C)c(Cl)c(=O)oc2c1	40	-5	4	-2	x	x
CC(NC(=O)c1ccncc1)c1ccc(Br)cc1 (stereo unspecified)	2	4	0	4	x	x
NC(N)=N/N=C/c1cc([N+](=O)[O-])ccc1O	25	-12	3	9	x	x
COc1ccc(OC)c(NC(=O)c2sc3nc(Cc4ccccc4)cc(C(F)(F)F)c3c2N)c1	3	6	-3	47	x	x
